Measurements reported in PubChem BioAssay AID1347146 (National Center for Advancing Translational Sciences (NCATS), 2019).
Results filed as inconclusive are left out. A number with no mark means an inactive call. Activity calls are given as the source filed them. Calls come from the whole dose curve; as a rule, active = well fitted inhibition curve with a large enough effect; inconclusive = small, poorly fitted or top-dose-only effect; inactive = no such curve, though single readings can be large or run the other way.

Each compound was assayed against Nicotinamide N-methyltransferase (Homo sapiens) (UniProt P40261) (assay: qHTS Assay for Inhibitors of N-terminal methyltransferase 1 (NTMT1): NNMT MTaseGlo counterscreen assay). Conditions: NNMT enzyme, MTase-Glo luminescence counterscreen; series mostly up to 57.1 µM; activity change, negative = inhibition: at the top concentration.
Sequence of Nicotinamide N-methyltransferase (Homo sapiens) (P40261 whole entry, looked up): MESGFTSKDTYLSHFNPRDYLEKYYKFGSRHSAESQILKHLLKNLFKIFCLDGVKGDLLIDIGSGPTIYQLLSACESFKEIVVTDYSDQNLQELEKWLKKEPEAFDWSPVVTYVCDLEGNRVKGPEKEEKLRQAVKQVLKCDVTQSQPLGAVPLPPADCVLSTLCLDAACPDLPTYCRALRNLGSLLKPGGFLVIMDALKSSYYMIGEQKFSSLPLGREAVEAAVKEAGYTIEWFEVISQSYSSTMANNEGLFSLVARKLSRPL
In short: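 Luminescent MTase-Glo read-out of SAH from nicotinamide methylation: 1 µM nicotinamide, 100 µM SAM, 125 nM NNMT, 30 min RT after ~15 min compound preincubation. Values normalized to no-enzyme/DMSO controls, Hill-fitted.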
Potency is the fitted concentration of half-maximal effect.
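Throughout, for activity change, negative = inhibition: plate controls were DMSO without inhibitor for no effect and no-enzyme control for full effect.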

Row | SMILES | Potency | activity change, negative = inhibition
1 | CC/C(=C(\c1ccccc1)c1ccc(OCCN(C)C)cc1)c1ccccc1 | inactive | –
2 | OCC1OC(n2cnc3c(NO)ncnc32)C(O)C1O (stereo unspecified) | – | 116%
3 | S=C(Nc1ccccc1)Nc1nccs1 | – | -18.7%
4 | CC#C[C@]1(O)CC[C@H]2[C@@H]3CCC4=CC(=O)CCC4=C3[C@@H](c3ccc(N(C)C)cc3)C[C@@]21C | – | -9.63%
5 | O=Nc1ccc2oc(=O)ccc2c1 | – | -8.49%
6 | Oc1ccccc1O | – | 17.2%
7 | O=[N+]([O-])c1ccc(-c2nc(-c3ccc(F)cc3)c(-c3ccncc3)[nH]2)cc1 | – | -15.3%
8 | Oc1ccc(O)cc1 | 39.8 µM (active) | –
9 | CC(CN1c2ccccc2Sc2ccccc21)N(C)C (stereo unspecified) | – | 98.6%
10 | CN1Cc2sccc2C(c2ccc(O)c(O)c2)C1 (stereo unspecified) | – | -7.5%
11 | COc1cc(/C=C(\C#N)C(=O)c2ccc(O)c(O)c2)cc(I)c1O | – | -14.5%
12 | O=C1NC(=O)C(=Cc2ccc(-c3ccc(F)cc3O)o2)S1 | – | -13.8%
13 | OCC1OC(n2cnc3c(NCc4ccco4)ncnc32)C(O)C1O (stereo unspecified) | – | 50.2%
14 | Nc1nc(F)nc2c1ncn2[C@@H]1O[C@H](CO)[C@@H](O)[C@@H]1O | – | -13.1%
15 | CCC(CC)n1ccc2c(C(=O)NCc3c(C)cc(C)[nH]c3=O)cc(C#N)cc21 | – | -10.6%
16 | Cc1cccc(C2CN(C)CCc3c2cc(O)c(O)c3Cl)c1 (stereo unspecified) | – | -16.8%
17 | COc1cc2c(NC3CCN(C)CC3)cc(N3CCCCN(C)CC3)cc2cc1OCCOCCN(C)C | – | -7.49%
18 | N=c1c[n+](N2CCOCC2)[n-]o1 | – | -13.7%

Row | SMILES | Potency | activity change, negative = inhibition
19 | CCN1C(=O)C=CC1=O | – | -5.26%
20 | CN(C)CCCN1c2ccccc2Sc2ccccc21 | – | -9.98%
21 | CC(Cc1ccc(O)c(O)c1)C(C)Cc1ccc(O)c(O)c1 (stereo unspecified) | 39.8 µM (active) | –
22 | N#C/C(=C\c1ccc(O)c(O)c1)C(=O)c1ccc(O)c(O)c1 | – | -6.84%
23 | Nc1nc(=S)c2ncn([C@H]3O[C@@H](CO)[C@@H](O)[C@@H]3O)c2[nH]1 | – | -7.78% [at 28.5 µM]
24 | CCC(=O)c1ccc2c(c1)N(CCCN(C)C)c1ccccc1S2 | – | -10.4%
25 | COC(=O)[C@@H]1[C@H]2C[C@H]3c4[nH]c5ccccc5c4CCN3C[C@@H]2CC[C@@H]1O | – | -4.61%
26 | N.N.N.N.N.N.N.N.N.N.N.N.N.N.O.O.[Ru+4].[Ru+5].[Ru+5] | – | -1.41%
27 | O=C1Nc2ccc(I)cc2/C1=C/c1cc(Br)c(O)c(Br)c1 | 25.1 µM (active) | –
28 | O=C(O)Cc1ccc(O)c(O)c1 | – | -4.93%
29 | CNC(=O)c1cnn(-c2nc(N)c3ncn([C@@H]4O[C@H](CO)[C@@H](O)[C@H]4O)c3n2)c1 | – | -9.86%
30 | CC(C)COCC(CN(Cc1ccccc1)c1ccccc1)N1CCCC1 (stereo unspecified) | – | -7.75%
31 | O=C(N[C@@H](Cc1ccccc1)C(=O)CCl)OCc1ccccc1 | – | -28.6%
32 | C[C@](Cc1ccc(O)c(O)c1)(NN)C(=O)O | – | -14.1%
33 | O=C(/C=C/c1ccc(O)cc1)c1ccc(O)cc1O | – | -18.7%
34 | COc1ccccc1N1CCN(CCN2C(=O)CC3(CCCC3)CC2=O)CC1 | – | -10.2%
35 | C/C(=C\CNc1ncnc2c1ncn2[C@@H]1O[C@H](CO)[C@@H](O)[C@H]1O)CO | – | 92.7%
36 | O=S(=O)(c1cccc2c(Cl)cccc12)N1CCCNCC1 | – | -28.2%
